Compounds without any hit were thinned out: in the full panel of roughly 83,000, 20% have a hit.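 How to read the values: 0–100, growth inhibition (40 = 60% inhibited); 0, no net growth; -100 to 0, cell death (-40 = 40% of starting cells died; -100 = all dead).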 Calls of active or inactive are those of the source. Rule for the calls: active = growth percent below 10; inactive = the rest.
The compounds below were run on NCI-H460 lung (assay: NCI-60 one-dose screen, 48 h (100 = growth as untreated, 0 = no growth, -100 = all killed)). Conditions: 10 µM unless noted.

| SMILES | growth |
| --- | --- |
| CC(C)=CCCC(C)c1ccc(C)c2c1OCN(CC1CCNCC1)C2 (stereo not drawn) | 24.6% (inactive) |
| COc1ccc(C2CC(c3ccc4c(c3)OCO4)=NN2C=O)cc1 (stereo not drawn) | 102% (inactive) |
| COc1cc(-c2nc3sc4c(c3c(=O)[nH]2)CCCCCC4)cc(OC)c1OC | 8.85% (active) |
| O=C(C(=O)N1CCOCC1)c1cn(CCCn2cc(C(=O)C(=O)N3CCOCC3)c3ccccc32)c2ccccc12 | 129% (inactive) |
| COc1ccc(/C=C2/SC(=Nc3c(C)nn(-c4ccccc4)c3N)NC2=O)cc1 | 17.7% (inactive) |
| C/C(=C\CCc1ccoc1)CC/C=C(\C)CCCN1CCOCC1 | 54.3% (inactive) |
| CO[C@H]1/C=C/O[C@@]2(C)Oc3c(C)c(O)c4c(O)c(c(/C=N/N5C(C)CN(Cc6ccc(C#N)cc6)CC5C)c(O)c4c3C2=O)NC(=O)/C(C)=C\C=C\[C@H](C)[C@H](O)[C@@H](C)[C@@H](O)[C@@H](C)[C@H](OC(C)=O)[C@@H]1C (stereo partly drawn) | 3.3% (active) |
| CCOC(=O)CNC(=O)C1(NC(=O)CNC(=O)OCc2ccccc2)CCCC1 | 112% (inactive) |
| COc1cnc2c(c1)C(=O)c1c-2n(CCCNC(C)C)c(=O)c2cc(F)ccc12 | -32% (active) |
| Nc1ccc2c(c1Br)Cc1ccccc1-2 | 102% (inactive) |
| O=C1OC2(c3ccccc31)c1ccccc1-c1ccccc12 | 106% (inactive) |
| CCCCCCCCN(CCO)CCCCCCCC | 106% (inactive) |
| Nc1ccc2c(c1)C(=O)c1cc(Cl)c(Cl)cc1-2 | 105% (inactive) |
| O=C(/C=C/c1cccc(Nc2ccnc3cc(Cl)ccc23)c1)c1ccc(Cl)cc1 | 66.7% (inactive) |
| COc1ccc(NC(=O)c2ccccc2-c2ccccc2)c(C(N)=O)c1 | 17% (inactive) |
| CC(=O)N1N=C(c2ccc(Cl)cc2)CC1c1c(C)nn(-c2ccccc2)c1N(C)Cc1ccccc1 (stereo not drawn) | 79% (inactive) |
| O=C(N/N=C/c1cccc(O)c1O)c1ccccc1 | 3.29% (active) |
| Clc1ccc(C2c3ccccc3-c3nccn32)c(Cl)c1 (stereo not drawn) | 88.5% (inactive) |
| OCc1n(Cc2ccc3ccccc3c2)cc[n+]1Cc1ccc2ccccc2c1 | 53.1% (inactive) |
| CCOC(=O)c1cnc2c(C)cc(C)cc2c1NCCCN(C)C | 10.1% (inactive) |

| SMILES | growth |
| --- | --- |
| Cc1nn(-c2ccccc2)cc1/C=C1\SC(N2CCCCC2)=NC1=O | 95.2% (inactive) |
| OCCCc1n(Cc2ccc3ccccc3c2)c2ccccc2[n+]1Cc1ccc2ccccc2c1 | 18.4% (inactive) |
| Cc1ccccc1NC(=O)NC(CC(N)=O)c1ccc2c(c1)nc(-c1cccc(Oc3ccc(C(C)(C)C)cc3)c1)n2CCCN1CCCCC1C (stereo not drawn) | -30.7% (active) |
| CC[C@@H](C)/C=C(C)/C=C/C(=O)c1c(O)c(-c2ccc(O)cc2)cn(OC2CC(=O)CCC(C)OC(=O)CC2O)c1=O (stereo partly drawn) | -19.6% (active) |
| COc1ccc2c(c1)c(CC(=O)[Se]C)c(C)n2C(=O)c1ccc(Cl)cc1 | 3.41% (active) |
| CC(=O)/C(=C/c1ccc(Cl)cc1)C(=O)c1ccccc1 | 99.7% (inactive) |
| O=C1c2cccc(NCCN=Cc3ccccc3O)c2C(=O)c2c(NCCN=Cc3ccccc3O)cccc21 | 4.28% (active) |
| c1ccc(CN=C(NCc2ccccc2)NCc2ccccc2)cc1 | 73.4% (inactive) |
| COc1ccccc1-n1c(-c2ccc(O)cc2C)cn2c3c(=O)[nH]c(=O)n(C)c3nc12 | 93.1% (inactive) |
| COc1ccc(-c2cnc(SCC(=O)Nc3ccc(-c4nc5ccccc5s4)cc3)n2-c2ccc(OC)cc2)cc1 | 110% (inactive) |
| COc1cc(Cl)cc(-c2nn(-c3cccc(NC(=O)c4cc(C(F)(F)F)cc(C(F)(F)F)c4)c3)cc2-c2ccncc2)c1 | 40.9% (inactive) |
| COc1c(O)cc2c(c1CC=C(C)C)OC(=O)c1c(cc(O)c(CC=C(C)C)c1O)O2 | 9.47% (active) |
| O=C1/C(=C/c2cccc(Cl)c2)CCc2ccccc21 | 107% (inactive) |
| CCNCCCn1c2c(c3ccc(F)cc3c1=O)C(=O)c1cc(OC)cnc1-2 | -27.1% (active) |
| CCN(CC)c1ccc(N=C2C=CC(=O)C=C2NC(C)=O)cc1 | 106% (inactive) |
| N#Cc1c(-c2ccccc2)cc(-c2ccccc2)n(CCC(=O)O)c1=O | 45.3% (inactive) |
| COc1ccc2nc(NC(=O)CN3CCn4c(nnc4C(F)(F)F)C3)sc2c1 | 99.5% (inactive) |
| O=C1NC(=O)/C(=C\c2ccco2)S1 | 105% (inactive) |
| O=C1CNc2cc(Cl)ccc2N1 | 109% (inactive) |

Each compound was assayed on HOP-92 NSCLC in the same assay as above. Conditions: 10 µM unless noted.

| SMILES | growth |
| --- | --- |
| CC(C)=CCCC(C)c1ccc(C)c2c1OCN(CC1CCNCC1)C2 (stereo not drawn) | 12.3% (inactive) |
| COc1ccc(C2CC(c3ccc4c(c3)OCO4)=NN2C=O)cc1 (stereo not drawn) | 89.2% (inactive) |
| COc1cc(-c2nc3sc4c(c3c(=O)[nH]2)CCCCCC4)cc(OC)c1OC | 42.7% (inactive) |
| O=C(C(=O)N1CCOCC1)c1cn(CCCn2cc(C(=O)C(=O)N3CCOCC3)c3ccccc32)c2ccccc12 | 78.8% (inactive) |
| COc1ccc(/C=C2/SC(=Nc3c(C)nn(-c4ccccc4)c3N)NC2=O)cc1 | 53.7% (inactive) |
| C/C(=C\CCc1ccoc1)CC/C=C(\C)CCCN1CCOCC1 | 57.4% (inactive) |
| CO[C@H]1/C=C/O[C@@]2(C)Oc3c(C)c(O)c4c(O)c(c(/C=N/N5C(C)CN(Cc6ccc(C#N)cc6)CC5C)c(O)c4c3C2=O)NC(=O)/C(C)=C\C=C\[C@H](C)[C@H](O)[C@@H](C)[C@@H](O)[C@@H](C)[C@H](OC(C)=O)[C@@H]1C (stereo partly drawn) | 27.1% (inactive) |
| CCOC(=O)CNC(=O)C1(NC(=O)CNC(=O)OCc2ccccc2)CCCC1 | 96.2% (inactive) |
| COc1cnc2c(c1)C(=O)c1c-2n(CCCNC(C)C)c(=O)c2cc(F)ccc12 | -8.3% (active) |
| Nc1ccc2c(c1Br)Cc1ccccc1-2 | 76% (inactive) |
| O=C1OC2(c3ccccc31)c1ccccc1-c1ccccc12 | 96.9% (inactive) |
| CCCCCCCCN(CCO)CCCCCCCC | 97% (inactive) |
| Nc1ccc2c(c1)C(=O)c1cc(Cl)c(Cl)cc1-2 | 72.2% (inactive) |
| O=C(/C=C/c1cccc(Nc2ccnc3cc(Cl)ccc23)c1)c1ccc(Cl)cc1 | 45.8% (inactive) |
| COc1ccc(NC(=O)c2ccccc2-c2ccccc2)c(C(N)=O)c1 | 57.3% (inactive) |
| CC(=O)N1N=C(c2ccc(Cl)cc2)CC1c1c(C)nn(-c2ccccc2)c1N(C)Cc1ccccc1 (stereo not drawn) | 55.2% (inactive) |
| O=C(N/N=C/c1cccc(O)c1O)c1ccccc1 | -4.33% (active) |
| Clc1ccc(C2c3ccccc3-c3nccn32)c(Cl)c1 (stereo not drawn) | -2.6% (active) |
| OCc1n(Cc2ccc3ccccc3c2)cc[n+]1Cc1ccc2ccccc2c1 | -2.81% (active) |
| CCOC(=O)c1cnc2c(C)cc(C)cc2c1NCCCN(C)C | 4.88% (active) |

| SMILES | growth |
| --- | --- |
| Cc1nn(-c2ccccc2)cc1/C=C1\SC(N2CCCCC2)=NC1=O | 76.7% (inactive) |
| OCCCc1n(Cc2ccc3ccccc3c2)c2ccccc2[n+]1Cc1ccc2ccccc2c1 | -24.3% (active) |
| Cc1ccccc1NC(=O)NC(CC(N)=O)c1ccc2c(c1)nc(-c1cccc(Oc3ccc(C(C)(C)C)cc3)c1)n2CCCN1CCCCC1C (stereo not drawn) | 13.5% (inactive) |
| CC[C@@H](C)/C=C(C)/C=C/C(=O)c1c(O)c(-c2ccc(O)cc2)cn(OC2CC(=O)CCC(C)OC(=O)CC2O)c1=O (stereo partly drawn) | 57.7% (inactive) |
| COc1ccc2c(c1)c(CC(=O)[Se]C)c(C)n2C(=O)c1ccc(Cl)cc1 | -6.92% (active) |
| CC(=O)/C(=C/c1ccc(Cl)cc1)C(=O)c1ccccc1 | 62.5% (inactive) |
| O=C1c2cccc(NCCN=Cc3ccccc3O)c2C(=O)c2c(NCCN=Cc3ccccc3O)cccc21 | -38.3% (active) |
| c1ccc(CN=C(NCc2ccccc2)NCc2ccccc2)cc1 | 48.5% (inactive) |
| COc1ccccc1-n1c(-c2ccc(O)cc2C)cn2c3c(=O)[nH]c(=O)n(C)c3nc12 | 49.4% (inactive) |
| COc1ccc(-c2cnc(SCC(=O)Nc3ccc(-c4nc5ccccc5s4)cc3)n2-c2ccc(OC)cc2)cc1 | 93.6% (inactive) |
| COc1cc(Cl)cc(-c2nn(-c3cccc(NC(=O)c4cc(C(F)(F)F)cc(C(F)(F)F)c4)c3)cc2-c2ccncc2)c1 | 46.8% (inactive) |
| COc1c(O)cc2c(c1CC=C(C)C)OC(=O)c1c(cc(O)c(CC=C(C)C)c1O)O2 | 54.6% (inactive) |
| O=C1/C(=C/c2cccc(Cl)c2)CCc2ccccc21 | 72.6% (inactive) |
| CCNCCCn1c2c(c3ccc(F)cc3c1=O)C(=O)c1cc(OC)cnc1-2 | -15.5% (active) |
| CCN(CC)c1ccc(N=C2C=CC(=O)C=C2NC(C)=O)cc1 | 104% (inactive) |
| N#Cc1c(-c2ccccc2)cc(-c2ccccc2)n(CCC(=O)O)c1=O | 74.8% (inactive) |
| COc1ccc2nc(NC(=O)CN3CCn4c(nnc4C(F)(F)F)C3)sc2c1 | 101% (inactive) |
| O=C1NC(=O)/C(=C\c2ccco2)S1 | 87% (inactive) |
| O=C1CNc2cc(Cl)ccc2N1 | 102% (inactive) |

Source: PubChem BioAssay (NCI)
